Where “and” joins values, the source holds several entries; their conditions need not be identical. Equal values may be shown once. Hit rate of the full screen: of about 5,500 compounds, about 2,000 (36%) were called active. Not shown: some 18% with an inconclusive outcome. No stated cut-off is given here; in the data, active means normalized growth mostly below about 0.91 (no sharp cut-off); inconclusive means no clear call, values can overlap the other calls; inactive means mostly above about 0.92. The list shows a part of the results.
Assay: chemical genetic growth profiling, strain panel (AID 1159580);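 further: tested at 20 µM; growth read once vehicle control cultures reached saturation at 30 °C; 1 = growth at the plate median or of vehicle wells; lower values mean less growth of the strain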
Conditions: growth OD

Measured: normalized growth

O=C(OCC(O)CO)c1ccccc1Nc1ccnc2cc(Cl)ccc12 (configuration not stated)
inactive: S. cerevisiae deletion strains, locus YAL013W, strain DEP1, active compounds read low 0.996 | S. cerevisiae deletion strains, locus YBR021W, strain FUR4, active compounds read low 1.01 | S. cerevisiae deletion strains, locus YBR229C, strain ROT2, active compounds read low 0.994 | S. cerevisiae deletion strains, locus YCL029C, strain bik1, active compounds read low 0.961 | S. cerevisiae deletion strains, locus YDL035C, strain GPR1, active compounds read low 1.01 | S. cerevisiae deletion strains, locus YDL074C, strain BRE1, active compounds read low 0.978 | S. cerevisiae deletion strains, locus YDL101C, strain DUN1, active compounds read low 0.98 | S. cerevisiae deletion strains, locus YDL134C, strain PPH21, active compounds read low 0.999 | S. cerevisiae deletion strains, locus YDL185W, strain tfp1, active compounds read low 0.978 | S. cerevisiae deletion strains, locus YDL192W, strain arf1, active compounds read low 0.99 | S. cerevisiae deletion strains, locus YDR101C, strain arx1, active compounds read low 0.988 | S. cerevisiae deletion strains, locus YDR150W, strain NUM1, active compounds read low 0.98 | S. cerevisiae deletion strains, locus YDR162C, strain NBP2, active compounds read low 0.992 | S. cerevisiae deletion strains, locus YDR318W, strain mcm21, active compounds read low 0.977 | S. cerevisiae deletion strains, locus YDR388W, active compounds read low 0.997 | S. cerevisiae deletion strains, locus YDR502C, strain sam2, active compounds read low 0.975 | S. cerevisiae deletion strains, locus YEL061C, strain CIN8, active compounds read low 0.997 | S. cerevisiae deletion strains, locus YER110C, active compounds read low 0.978 | S. cerevisiae deletion strains, locus YER155C, strain BEM2, active compounds read low 0.988 | S. cerevisiae deletion strains, locus YER167W, strain BCK2, active compounds read low 0.986 | S. cerevisiae deletion strains, locus YGL078C, strain dbp3, active compounds read low 0.995 | S. cerevisiae deletion strains, locus YGL086W, strain mad1, active compounds read low 0.999 | S. cerevisiae deletion strains, locus YGL248W, strain PDE1, active compounds read low 0.983 | S. cerevisiae deletion strains, locus YGR078C, strain PAC10, active compounds read low 0.962 | S. cerevisiae deletion strains, locus YGR135W, strain pre9, active compounds read low 0.974 | S. cerevisiae deletion strains, locus YGR229C, strain SMI1, active compounds read low 0.981 | S. cerevisiae deletion strains, locus YGR252W, strain gcn5, active compounds read low 1.06 | S. cerevisiae deletion strains, locus YHR030C, strain SLT2, active compounds read low 0.991 and 0.957 | S. cerevisiae deletion strains, locus YHR079C, strain IRE1 (second series), active compounds read low 0.989 | S. cerevisiae deletion strains, locus YHR079C, strain IRE1, active compounds read low 0.969 | S. cerevisiae deletion strains, locus YHR094C, strain hxt1, active compounds read low 0.979 | S. cerevisiae deletion strains, locus YHR129C, strain ARP1, active compounds read low 0.981 | S. cerevisiae deletion strains, locus YHR200W, strain rpn10, active compounds read low 0.987 | S. cerevisiae deletion strains, locus YIL066C, strain RNR3, active compounds read low 0.98 | S. cerevisiae deletion strains, locus YIL073C, strain SPO22, active compounds read low 0.925 | S. cerevisiae deletion strains, locus YIL125W, strain kgd1, active compounds read low 0.991 | S. cerevisiae deletion strains, locus YIR030C, strain dcg1, active compounds read low 0.988 | S. cerevisiae deletion strains, locus YJL095W, strain BCK1, active compounds read low 0.943 and 0.974 | S. cerevisiae deletion strains, locus YJL134W, strain LCB3, active compounds read low 0.993 | S. cerevisiae deletion strains, locus YJL168C, strain set2, active compounds read low 0.995 | S. cerevisiae deletion strains, locus YJL187C, strain SWE1 (second series), active compounds read low 0.936 | S. cerevisiae deletion strains, locus YJR043C, strain POL32, active compounds read low 0.982 | S. cerevisiae deletion strains, locus YJR066W, strain TOR1, active compounds read low 0.912 | S. cerevisiae deletion strains, locus YJR075W, strain HOC1, active compounds read low 0.978 | S. cerevisiae deletion strains, locus YKL009W, strain mrt4, active compounds read low 0.968 | S. cerevisiae deletion strains, locus YKL068W, active compounds read low 0.987 | S. cerevisiae deletion strains, locus YKL085W, strain MDH1 (second series), active compounds read low 0.975 | S. cerevisiae deletion strains, locus YKL085W, strain MDH1, active compounds read low 0.975 | S. cerevisiae deletion strains, locus YKL190W, strain CNB1, active compounds read low 0.984 | S. cerevisiae deletion strains, locus YKR001C, strain vps1, active compounds read low 0.99 | S. cerevisiae deletion strains, locus YLR039C, strain RIC1, active compounds read low 1.01 | S. cerevisiae deletion strains, locus YLR058C, strain SHM2, active compounds read low 0.986 | S. cerevisiae deletion strains, locus YLR102C, strain apc9, active compounds read low 0.992 | S. cerevisiae deletion strains, locus YLR113W, strain HOG1, active compounds read low 1.01 | S. cerevisiae deletion strains, locus YLR262C, strain YPT6, active compounds read low 1.03 | S. cerevisiae deletion strains, locus YLR268W, strain sec22, active compounds read low 0.918 | S. cerevisiae deletion strains, locus YLR330W, strain CHS5, active compounds read low 0.988 | S. cerevisiae deletion strains, locus YLR342W, strain FKS1 (second series), active compounds read low 1.05 | S. cerevisiae deletion strains, locus YLR371W, strain rom2, active compounds read low 0.985 | S. cerevisiae deletion strains, locus YLR418C, strain cdc73, active compounds read low 0.924 | S. cerevisiae deletion strains, locus YML016C, strain PPZ1, active compounds read low 0.999 | S. cerevisiae deletion strains, locus YML032C, strain rad52, active compounds read low 0.971 | S. cerevisiae deletion strains, locus YML124C, strain tub3, active compounds read low 0.988 | S. cerevisiae deletion strains, locus YMR078C, strain ctf18, active compounds read low 0.99 | S. cerevisiae deletion strains, locus YMR223W, strain ubp8, active compounds read low 1.01 | S. cerevisiae deletion strains, locus YMR263W, strain SAP30, active compounds read low 0.976 | S. cerevisiae deletion strains, locus YMR307W, strain GAS1, active compounds read low 0.984 | S. cerevisiae deletion strains, locus YNL067W, strain RPL9B, active compounds read low 0.968 | S. cerevisiae deletion strains, locus YNL128W, strain TEP1, active compounds read low 0.975 | S. cerevisiae deletion strains, locus YNL153C, strain GIM3, active compounds read low 0.976 | S. cerevisiae deletion strains, locus YNL183C, strain NPR1, active compounds read low 0.899 | S. cerevisiae deletion strains, locus YNL233W, strain BNI4, active compounds read low 0.974 | S. cerevisiae deletion strains, locus YNL250W, strain rad50, active compounds read low 0.969 | S. cerevisiae deletion strains, locus YNL271C, strain bni1, active compounds read low 0.987 | S. cerevisiae deletion strains, locus YNL298W, strain CLA4, active compounds read low 0.993 | S. cerevisiae deletion strains, locus YNL307C, strain MCK1, active compounds read low 0.983 | S. cerevisiae deletion strains, locus YNL322C, strain KRE1, active compounds read low 0.988 | S. cerevisiae deletion strains, locus YNR052C, strain pop2, active compounds read low 1.01 | S. cerevisiae deletion strains, locus YOL006C, strain TOP1, active compounds read low 0.929 | S. cerevisiae deletion strains, locus YOL012C, strain htz1 1.65 | S. cerevisiae deletion strains, locus YOL147C, strain pex11, active compounds read low 0.98 | S. cerevisiae deletion strains, locus YOR061W, strain CKA2, active compounds read low 0.99 | S. cerevisiae deletion strains, locus YOR069W, strain VPS5, active compounds read low 0.996 | S. cerevisiae deletion strains, locus YOR136W, strain idh2, active compounds read low 0.998 | S. cerevisiae deletion strains, locus YOR144C, strain elg1, active compounds read low 0.993 | S. cerevisiae deletion strains, locus YOR184W, strain ser1, active compounds read low 0.954 | S. cerevisiae deletion strains, locus YOR231W, strain MKK1, active compounds read low 0.983 | S. cerevisiae deletion strains, locus YOR316C, strain cot1, active compounds read low 0.982 | S. cerevisiae deletion strains, locus YPL055C, strain LGE1, active compounds read low 0.938 | S. cerevisiae deletion strains, locus YPL241C, strain CIN2, active compounds read low 0.991 | S. cerevisiae deletion strains, locus YPL256C, strain CLN2, active compounds read low 0.927 | S. cerevisiae deletion strains, locus YPR119W, strain clb2, active compounds read low 0.99 | S. cerevisiae deletion strains, locus YPR141C, strain kar3, active compounds read low 0.97 | S. cerevisiae deletion strains, locus YPR163C, strain tif3, active compounds read low 0.979 | S. cerevisiae deletion strains, locus YPR167C, strain met16, active compounds read low 0.989 | S. cerevisiae deletion strains, strain wtn01, active compounds read low 0.98 | S. cerevisiae strains, strain wild type, active compounds read low 0.991

— PubChem BioAssay AID1159580 (chemical genetic matrix, 2015)
